Bioassay records deposited in PubChem BioAssay by several laboratories.
Only some compounds are listed: those with a hit (about 4.1% of all), similar ones and a draw of the others.
CaV13 FRET inh – Primary screen for inhibitors of IQ motif and Ca2+-dependent inactivation inhibitor domain binding in CACNA1D, Förster resonance energy transfer in living cells, … | HEK cells, CFP/YFP FRET ICDI-IQ, plate reader, 10 min; percent FRET-ratio fall versus neutral wells | inhibition, % at 12.3 µM | hit rate 0.098% among 340,000 | AID 743397;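 active = mean replicate inhibition of at least 30% and at least 1% of replicates passing that level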;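 note: 0% = median of the neutral control wells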
PfM18AAP inh-1 – blocks P. falciparum M18 aspartyl aminopeptidase; recombinant PfM18AAP, H-Glu-NHMec fluorogenic cleavage; inhibition, % at 7.35 µM; hit rate 1.2% among 290,000;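 active = inhibition above the campaign mean inhibition over all tested compounds plus 3 SD, cut at about 28% in these data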;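 note: 0% = plate median of test compound wells and 100% = 2 mM ZnCl2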
IDE act – IDE (human) activation, cell-based; P14735; HEK cells, FAbeta-B cleavage, fluorescence polarization; 0% vehicle, 100% cell-free pure enzyme wells; activation, % at 5.96 µM; hit rate 0.073% among 340,000; AID 493087;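 active = activation above the mean of all tested compounds plus 3 SD, set per screening campaign, cut at about 17% in these data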
IDE inh – inhibits human insulin-degrading enzyme in HEK cells. inhibition, % at 5.59 µM. FAbetaB cleavage, fluorescence polarization. hit rate 0.41% among 320,000. P14735;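 active = percent inhibition above the average of all tested compounds plus 3 SD, set per screening campaign, cut at about 16% in these data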;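 note: IDE supplied by intact live HEK cells; FP after avidin binding of uncleaved biotin substrate so inhibition keeps polarization high; 0% = DMSO wells and 100% = 60 µM reference IDE inhibitor Ii1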
ALR H2O2 inh – human ALR oxidase inhibition via reduced H2O2; purified ALR, DTT oxidation, H2O2 HRP-luminol luminescence; inhibition, % (concentration not given with the values); hit rate 3.8% among 290,000;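 active = mean replicate inhibition above about 79%, with every replicate also reaching it, limit read from the data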
Target sequence (P55789 whole entry, looked up): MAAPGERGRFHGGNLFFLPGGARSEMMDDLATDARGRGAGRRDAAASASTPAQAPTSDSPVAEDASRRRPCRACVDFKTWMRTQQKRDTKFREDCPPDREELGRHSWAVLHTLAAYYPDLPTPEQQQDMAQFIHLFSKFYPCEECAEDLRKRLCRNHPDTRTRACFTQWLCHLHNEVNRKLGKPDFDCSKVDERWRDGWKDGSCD
PolyA inhibitor – yeast polyadenylation inhibition. S. cerevisiae SKY197-pL101 polyadenylation reporter, beta-gal luminescence; efflux-impaired pdr1/pdr3 knockout yeast; score 100 = 6 SD above DMSO. activity score, % at 12 µM. hit rate 0.02% among 300,000. AID 1875;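 active = lowest replicate activity score at least 50, where 100 means six control SD above control mean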;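 note: yeast exposed to compound for 9 h at 30 °C; higher score means more reporter readthrough which indicates perturbed polyadenylation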
PfM18AAP inh-2 – PfM18AAP inhibition, confirmation; hit rate 28% among 2,400; recombinant PfM18AAP, H-Glu-NHMec fluorogenic cleavage; AID 2170; inhibition, % at 7.35 µM; shares compounds with PfM18AAP inh-1;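 active = mean inhibition over replicate wells above the hit cutoff set for the earlier primary screen, cut at about 29% in these data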;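 note: 0% = median of test compound wells and 100% = 2 mM ZnCl2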
CTSL1 counter – Cathepsin L (human) inhibition, confirmation. shares compounds with PfM18AAP inh-1. purified cathepsin L1, Z-Leu-Arg-MCA fluorescence. inhibition, % at 5.96 µM. 2,400 tested, under 10 active;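 active = average inhibition across replicates above the hit cutoff set in the earlier primary screen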;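 note: 0% = median of test compound wells and 100% = Z-Phe-Ala-diazomethylketone 1 µM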
Target sequence (P07711 whole entry, looked up): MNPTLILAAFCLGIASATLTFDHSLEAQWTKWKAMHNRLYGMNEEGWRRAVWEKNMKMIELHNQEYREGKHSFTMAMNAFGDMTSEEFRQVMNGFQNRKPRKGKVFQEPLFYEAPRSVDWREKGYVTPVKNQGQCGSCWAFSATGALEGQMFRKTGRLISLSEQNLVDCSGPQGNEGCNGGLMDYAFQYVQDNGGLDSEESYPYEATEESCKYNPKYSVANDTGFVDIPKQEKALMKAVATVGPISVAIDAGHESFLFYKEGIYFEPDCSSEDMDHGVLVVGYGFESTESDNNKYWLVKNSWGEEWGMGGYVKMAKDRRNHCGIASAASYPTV
Starred values were filed as active, the others as inactive.

COc1ccc(-c2cc(C(F)(F)F)n3nc(N)nc3n2)cc1 was read as CaV13 FRET inh -6, PfM18AAP inh-1 -14, IDE act 1, IDE inh 1, ALR H2O2 inh -5 and PolyA inhibitor 0.
`CS(=O)(=O)C1=NSC2=NC(=O)/C(=C\c3ccc(OS(=O)(=O)c4ccccc4)cc3)C(=N)N21` gave CaV13 FRET inh -2, PfM18AAP inh-1 5, IDE act 3, IDE inh 0, ALR H2O2 inh 65 and PolyA inhibitor -4.
For Clc1ccc(C=NN2CCCCCC2)cc1Cl the results were CaV13 FRET inh -5 and IDE act -2.
Screening Cc1ccc2cc(CN(Cc3ccc4c(c3)OCO4)Cc3nnnn3Cc3ccco3)c(=O)[nH]c2c1C returned PfM18AAP inh-1 15, IDE act 0, IDE inh 2, ALR H2O2 inh 0 and PolyA inhibitor 4.
COC(=O)Cc1ccc(O)c(N)c1 was read as CaV13 FRET inh -5, PfM18AAP inh-1 54*, IDE act 5, IDE inh 0, ALR H2O2 inh 95*, PolyA inhibitor 2, PfM18AAP inh-2 61* and CTSL1 counter 0.
Screening COc1ccc(N(CC(=O)NC2CCCCC2)C(=O)CNC(=O)c2cccs2)cc1OC returned CaV13 FRET inh -4, PfM18AAP inh-1 3, IDE act 0, IDE inh -1, ALR H2O2 inh -2 and PolyA inhibitor -1.
O=C(Nn1cnnc1)C1Cc2ccccc2CN1S(=O)(=O)c1ccc(F)cc1 (stereo not drawn) was read as CaV13 FRET inh -8, PfM18AAP inh-1 39*, IDE act 7, IDE inh -2, ALR H2O2 inh 0, PolyA inhibitor 18, PfM18AAP inh-2 33* and CTSL1 counter -3.
For Nc1nncn1C(=O)c1ccc(Cl)cc1Cl the results were CaV13 FRET inh 1, PfM18AAP inh-1 37*, IDE act 3, IDE inh -5, ALR H2O2 inh 6, PolyA inhibitor 4, PfM18AAP inh-2 51* and CTSL1 counter -1.
For COCCCNC(=O)[C@H](Cc1ccccc1)NC(=O)CC[C@H]1O[C@@H](n2ccc(=O)[nH]c2=O)[C@H](O)[C@@H]1O the results were CaV13 FRET inh -7.
For CCNC(=S)NNC(=O)c1ccc(OC)cc1 the results were CaV13 FRET inh -2, PfM18AAP inh-1 33*, IDE act 1, IDE inh -4, ALR H2O2 inh 23, PolyA inhibitor 10, PfM18AAP inh-2 10 and CTSL1 counter 0.
`Cc1ccc([N+](=O)[O-])cc1-c1[nH]c(-c2ccc(O)c(O)c2)nc1-c1ccccc1` gave CaV13 FRET inh -4, PfM18AAP inh-1 73*, IDE act 4, IDE inh 0, ALR H2O2 inh 97*, PolyA inhibitor 2, PfM18AAP inh-2 74* and CTSL1 counter 0.
O=[N+]([O-])c1ccc(-c2ccc(/C=N/n3cnnc3)o2)c(Br)c1 was read as CaV13 FRET inh -2, PfM18AAP inh-1 51*, IDE act 3, IDE inh 3, ALR H2O2 inh 38, PolyA inhibitor -26, PfM18AAP inh-2 -10 and CTSL1 counter 4.
`O=[N+]([O-])c1ccccc1Nc1c2ccccc2nc2ccccc12` gave CaV13 FRET inh 4, PfM18AAP inh-1 -2, IDE act 0, IDE inh -3, ALR H2O2 inh 2 and PolyA inhibitor -18.
For COc1ccc(N2CCN(CCCNC(=O)Cn3c(=O)c4cccn4c4ccccc43)CC2)cc1 the results were CaV13 FRET inh -2, PfM18AAP inh-1 9, IDE act 1, IDE inh 6, ALR H2O2 inh inconclusive and PolyA inhibitor 3.
For COc1cnn(-c2ccccc2)c(=O)c1SCc1ccc(Cl)cc1Cl the results were PfM18AAP inh-1 36*, IDE act 4, IDE inh -3, ALR H2O2 inh 98*, PolyA inhibitor 6, PfM18AAP inh-2 -30 and CTSL1 counter -4.
COc1ccccc1-n1cc(-c2ccc(C)cc2)[nH]c1=S was read as CaV13 FRET inh -18, PfM18AAP inh-1 6, IDE act 1, IDE inh -2, ALR H2O2 inh 33 and PolyA inhibitor -26.
Screening Cc1ccc(C(=O)Nc2nnc(CC(=O)N/N=C/c3ccc(O)c(O)c3)s2)cc1 returned CaV13 FRET inh -4, PfM18AAP inh-1 56*, IDE act 1, IDE inh 0, ALR H2O2 inh 62, PolyA inhibitor 31, PfM18AAP inh-2 50* and CTSL1 counter 5.
`CC1Cc2cc(/C(O)=C3/C(=O)C(=O)N(CCN4CCOCC4)C3c3ccc([N+](=O)[O-])cc3)ccc2O1` (stereo not drawn) gave CaV13 FRET inh -5, PfM18AAP inh-1 33*, IDE act 0, IDE inh -5, ALR H2O2 inh 38, PolyA inhibitor 5, PfM18AAP inh-2 -22 and CTSL1 counter -10.
Screening O=C1C=C(Nc2ccc(O)cc2)CC(c2ccco2)C1 (stereo not drawn) returned CaV13 FRET inh -4, PfM18AAP inh-1 42*, IDE act 3, IDE inh 3, ALR H2O2 inh 99*, PolyA inhibitor -2, PfM18AAP inh-2 -25 and CTSL1 counter -1.
CCOC(=O)C1=CCN(S(=O)(=O)c2ccccc2C)C1c1ccc(F)cc1 (stereo not drawn) was read as CaV13 FRET inh -6.
For Cc1ccc(/C(O)=C/c2nc3cc(C)ccc3oc2=O)cc1 the results were CaV13 FRET inh -3, PfM18AAP inh-1 39*, IDE inh -1, ALR H2O2 inh 8, PolyA inhibitor -4, PfM18AAP inh-2 -36 and CTSL1 counter -10.
Cc1ccc(NS(=O)(=O)c2cc([N+](=O)[O-])ccc2NNC(=S)Nc2cc(C)ccc2C)c(C)c1 was read as CaV13 FRET inh -4, PfM18AAP inh-1 39*, IDE act -4, IDE inh -1, ALR H2O2 inh -2, PolyA inhibitor -15, PfM18AAP inh-2 39* and CTSL1 counter 0.
`CCOc1cc(C2C(C(=O)c3ccc(C)cc3)=C(C(=O)OC)Nc3nnnn32)ccc1O` (stereo not drawn) gave PfM18AAP inh-1 57*, IDE act 5, IDE inh 0, ALR H2O2 inh 7, PolyA inhibitor 11, PfM18AAP inh-2 -25 and CTSL1 counter 0.
C=CCn1c(SCC(=O)Nc2cccc(S(N)(=O)=O)c2)nnc1C1CCCCC1 was read as CaV13 FRET inh -5, IDE act -3 and IDE inh -3.
Cc1ccc(N2CCN(S(=O)(=O)c3ccc4c(c3)n(C)c(=O)c(=O)n4C)CC2C)cc1 (stereo not drawn) was read as CaV13 FRET inh -9, PfM18AAP inh-1 1, IDE act -7, IDE inh 3, ALR H2O2 inh -6 and PolyA inhibitor 20.
